This is an account of results in PubChem BioAssay AID720704 (The Scripps Research Institute Molecular Screening Center, 2013).

The structures appear in SMILES notation. The campaign covered roughly 370,000 compounds. About 660 (0.18%) were called active. The sample holds actives, similar compounds and a random draw of the others, so the mix is not that of the screen. A number with no mark means an inactive call. No stated cut-off is given here; in the data, active means inhibition above about 11%; inactive means the rest.

The target of this experiment is 1-phosphatidylinositol 4,5-bisphosphate phosphodiesterase beta-3 (Homo sapiens) (UniProt Q01970). In words: human PLC-beta3 inhibitors, primary screen, biochemical, fluorescence (AID 720704).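 Further: 0% = median of compound wells on plate and 100% = full blocker control.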 The settings on record: Purified PLC-beta3, fluorogenic substrate, at 12.2 µM, stronger effect = higher value.
Sequence of 1-phosphatidylinositol 4,5-bisphosphate phosphodiesterase beta-3 (Homo sapiens) (Q01970 whole entry, looked up): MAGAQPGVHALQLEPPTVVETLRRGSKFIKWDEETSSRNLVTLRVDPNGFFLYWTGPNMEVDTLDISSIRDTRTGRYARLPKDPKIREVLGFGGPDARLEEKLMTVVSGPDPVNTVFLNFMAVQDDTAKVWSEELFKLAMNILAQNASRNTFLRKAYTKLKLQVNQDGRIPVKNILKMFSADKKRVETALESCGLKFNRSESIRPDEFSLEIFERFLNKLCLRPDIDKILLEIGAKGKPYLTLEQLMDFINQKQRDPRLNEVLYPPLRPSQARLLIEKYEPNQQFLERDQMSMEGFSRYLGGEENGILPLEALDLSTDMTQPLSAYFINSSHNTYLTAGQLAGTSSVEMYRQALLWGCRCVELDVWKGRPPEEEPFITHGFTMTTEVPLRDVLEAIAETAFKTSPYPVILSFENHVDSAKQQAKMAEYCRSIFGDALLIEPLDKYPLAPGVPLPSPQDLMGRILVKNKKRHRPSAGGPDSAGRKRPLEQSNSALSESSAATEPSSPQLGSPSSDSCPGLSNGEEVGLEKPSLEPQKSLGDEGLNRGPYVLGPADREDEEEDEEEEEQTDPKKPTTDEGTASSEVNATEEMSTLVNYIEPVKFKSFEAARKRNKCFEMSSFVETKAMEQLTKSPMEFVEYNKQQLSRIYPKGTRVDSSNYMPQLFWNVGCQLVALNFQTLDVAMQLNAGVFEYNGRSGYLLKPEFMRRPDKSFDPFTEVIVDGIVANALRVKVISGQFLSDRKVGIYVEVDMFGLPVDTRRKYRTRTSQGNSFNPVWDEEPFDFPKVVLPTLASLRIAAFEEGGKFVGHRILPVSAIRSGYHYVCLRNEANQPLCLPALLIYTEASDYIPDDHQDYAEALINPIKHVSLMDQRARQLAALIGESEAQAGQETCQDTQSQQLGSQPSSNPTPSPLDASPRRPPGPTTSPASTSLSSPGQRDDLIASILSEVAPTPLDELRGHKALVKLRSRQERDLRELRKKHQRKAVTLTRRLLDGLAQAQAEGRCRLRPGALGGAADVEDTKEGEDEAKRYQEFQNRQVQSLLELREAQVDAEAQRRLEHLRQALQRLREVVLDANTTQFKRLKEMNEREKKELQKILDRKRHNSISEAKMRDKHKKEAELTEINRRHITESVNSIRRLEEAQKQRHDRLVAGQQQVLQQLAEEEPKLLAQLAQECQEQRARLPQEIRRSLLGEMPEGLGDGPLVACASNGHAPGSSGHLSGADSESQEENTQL
A word on the inhibition: it is the drop in the measured response relative to a control, in per cent. Consider `CCSc1sc(CC)cc1C=O`, for which the inhibition was -0.46%.
To `CCOc1ccccc1C1CC(c2cccc(NS(C)(=O)=O)c2)=NN1C(=O)c1ccccc1` (stereo unspecified) belongs 13.2% (active).
For the compound `COc1ccc(NC(=O)C[C@H]2C(=O)N(CCc3ccccc3)C[C@@H]2C)cc1`, the inhibition was 4.39%.
Regarding `CC1Cc2ccccc2N1C(=O)Cn1cnc2ccccc2c1=O` (stereo unspecified), the inhibition was -1.51%.
With `C=C(Cl)COC(=O)C1C2C=CC(C2)C1C(=O)O` (stereo unspecified), the inhibition was -0.54%.
Consider `CN1C(CC(=O)Nc2ccc(Br)cc2)c2ccccc2CC1(C)C` (stereo unspecified), for which the inhibition is -1.47%.
The result for `C=CCSc1nc2c(c(=O)[nH]1)C(C(C)C)C(C#N)=C(N)O2` (stereo unspecified) reads -5.98%; that for `CC1=C(C)C(=O)OC(C(C)C2CCC3C4CC=C5CC(OC6OC(COC7OC(CO)C(O)C(O)C7O)C(O)C(O)C6O)CC(O)C5(C)C4CCC23C)C1` (stereo unspecified), 4.96%.
To `COc1ccc(C)cc1NC(=O)CSc1nnc(CC(=O)Nc2ccccc2F)n1C` belongs -4.5%; to `O=S(=O)(NCCSc1ccccn1)c1ccc(Cl)cc1`, 4.09%.
The result for `Cc1ccc(C(=O)N(CN2CCCC2=O)c2ccc(F)cc2)cc1` reads 3.26%; that for `C=CC[C@@H](CC(=O)N[C@@H](CO)Cc1ccccc1)C(=O)NCCOC(=O)[C@@H](CC=C)CC(=O)OC(C)(C)C`, 2.47%.
Regarding `COc1ccccc1CCNC(=O)C1CCN(c2nc(C)cc(C)n2)CC1`, the inhibition is 1.47%.
The result for `COC(=O)c1ccccc1-n1cc(COC(=O)NCCc2ccccc2)nn1` reads -1.19%.
To `Cc1cc(C)c(OCC(=O)N(Cc2cccs2)C2CCS(=O)(=O)C2)c(C)c1` (stereo unspecified) belongs -6.39%; to `Cc1cc(NC(=O)COn2nnc3ccccc32)no1`, 10.7% (active).
With `CCCC1CCC(=NNC(=S)NCCc2ccccc2)CC1` (stereo unspecified), the inhibition is -1.2%.
For `O=C(COc1ccc(S(=O)(=O)N2CCCC2)cc1[N+](=O)[O-])N1CCCCC1`, the inhibition is 6.09%.
To `Cc1c(C(=O)N2CC(C)OC(C)C2)sc2nc(-c3ccccc3)cn12` (stereo unspecified) belongs -2.9%; to `CC1(C(=O)NCc2ccco2)Cc2c(-c3ccc4c(c3)OCO4)ccnc2O1` (stereo unspecified), -9.86%; to `Cc1ccc(S(=O)(=O)N(CC(O)CN2CCCCC2)c2cccc([N+](=O)[O-])c2)cc1` (stereo unspecified), -3.53%.
The result for `O=C(NC1CCCCN(Cc2ccc(Cl)cc2)C1=O)c1ccc(Br)cc1` (stereo unspecified) reads -4.01%.
Regarding `CCN1C(=O)CS/C1=N\c1nccs1`, the inhibition is 0.11%.
As to `CCOC(=O)c1cccc(NC(=O)CCc2nnc3ccc(N4CCOCC4)nn23)c1`, the inhibition was -10.3%.
Regarding `CCC1CCCCN1C(=O)CSc1nc2c(c(=O)n1C)SC(C)C2` (stereo unspecified), the inhibition is -1.75%.
In the case of `CC(C)c1nc2oc3c(N4CCN(C)CC4)ncnc3c2c2c1CCC2`, the inhibition was -17.2%.
For the compound `CC[C@]12c3[nH]c4ccc(Cl)cc4c3CCN1C(=O)[C@@H](CC(=O)NCCCOC)C[C@@H]2C(=O)N1CCN(C(=O)C2CC2)CC1`, the inhibition was -4.01%.
Consider `COc1ccc(S(=O)(=O)N2CCC(C(=O)OCC(=O)c3ccccc3)CC2)cc1[N+](=O)[O-]`, for which the inhibition was 10.8% (active).
The result for `CCN(C(=O)COc1cccnc1[N+](=O)[O-])C1CCS(=O)(=O)C1` (stereo unspecified) reads 3.82%; that for `COc1cc(OC)c(C(=O)N2CCCC2)cc1OC`, -8.68%.
For `Cc1ccc(/C=N/NC(=O)CSc2nc3ccccc3o2)cc1`, the inhibition was 11.3% (active).
In the case of `CCOc1ccc2nc(Cl)c(C3CC(c4ccccc4)=NN3C(=O)c3cccs3)cc2c1` (stereo unspecified), the inhibition is -0.32%.
The result for `Cc1cc(C)c2nc(SCC(=O)N(C)C3CCS(=O)(=O)C3)cc(C)c2c1` (stereo unspecified) reads 2.26%; that for `COC(=O)c1ccc(COC(=O)c2cnccn2)cc1`, 4.2%; that for `CCc1c(Nc2ccccc2C)nc(N)[nH]c1=O`, 14.8% (active).
To `CC(C)=CCN1CCN(Cc2cc3ccccc3[nH]2)CC1CCO` (stereo unspecified) belongs -5.94%; to `Cc1cc(C)c(NC(=O)CSc2nc3ccncc3[nH]2)c(C)c1`, -1.6%.
Consider `Cc1nnc(SC(C)C(=O)Nc2ccc(S(=O)(=O)NC3CCCCC3)cc2)s1` (stereo unspecified), for which the inhibition was 4.91%.
Take `Cc1ccccc1N1CCN(C2CCCN(C(=O)c3cn4c(C)cccc4n3)C2)CC1` (stereo unspecified): the inhibition is -10.2%.
Consider `O=C1NC2(CCCCC2)N=C1c1ccccc1`, for which the inhibition is 10%.
To `O=CN1CCN(C(=O)c2ccc3c(c2)OCO3)CC1` belongs -2.96%; to `Oc1c(CN2CCCC2)cc(COCc2ccccc2)c2cccnc12`, 16.5% (active); to `CCOc1ccc(C(=O)NCCCN2CCCC2=O)cc1`, 2.32%.
`O=C1C(=O)N(c2ccccc2)C(c2ccccc2)C1c1ccccc1` (stereo unspecified): the inhibition was -283%.
To `C=CCn1c(=O)n(C)c2c(=O)n(C)c(=O)n(C)c21` belongs 0.17%; to `CC(=O)C12CC(C)=C(C)CC1CC1C3CCC4=CC(=O)CCC4(C)C3CCC12C` (stereo unspecified), 16.1% (active).
Consider `Cc1cccc(C(=O)NCCCN2CCCC2=O)c1`, for which the inhibition was 11.5% (active).
`COC(=O)c1cc(NC(=O)c2nn(C)c(=O)c3ccccc23)cc(C(=O)OC)c1`: the inhibition is 0.09%.
The result for `O=C(CSc1nc2ccccc2o1)N1CCN(c2ccc(Cl)cc2)CC1` reads -0.03%; that for `Cc1ccc(NC(=O)C(C)OC(=O)Cc2c[nH]c3ccccc23)cc1S(=O)(=O)N1CCOCC1` (stereo unspecified), -3.66%.
In the case of `O=S(=O)(O)c1cc2onnc2c2ccccc12`, the inhibition is -11.7%.
